Screening results (PubChem BioAssay)
SARS PLpro yeast-1 = blocks SARS-CoV papain-like protease in a yeast assay; S. cerevisiae expressing SARS-CoV PLpro, growth rescue; Potency, µM (doses to about 32.9 µM), actives largely listed as activators; hit rate 0.19% among 330,000; AID 485353; calls by dose curve; further: nearly all actives have a fitted effect of over 55% in size
CHX counter = affects cycloheximide protein synthesis inhibition readout, counter-screen; cell reporter, cycloheximide protein synthesis inhibition counterscreen; max response, %; hit rate 12% among 300,000; AID 2314; in the data active means max response mostly above about 13%, no sharp cut-off; inactive means mostly below about 14%; further: read at 38.3 µM for the half of the compounds with a filed dose
Pf growth 96h = P. falciparum growth inhibition at 96 hour, primary screen for plastid delayed-death inhibitors; P. falciparum luciferase reporter growth, 96 h; Potency, µM (doses to about 28.7 µM), usual class: inhibitors; hit rate 6.9% among 320,000
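Compounds incubated with erythrocytes infected by luciferase-expressing P. falciparum (2% hematocrit, 0.05% parasitemia final) for 96 hours, 37 C in 5% CO2. Growth inhibition scored as decreased luciferase luminescence.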
Pf growth 48h = P. falciparum growth inhibition at 48 hours (one generation). AID 504832. P. falciparum luciferase growth in erythrocytes, 48 h. Potency, µM (top dose mostly 28.7 µM), hits mostly inhibitors. hit rate 5.9% among 310,000
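Erythrocytes infected with P. falciparum carrying an integrated firefly luciferase reporter (2% hematocrit, 0.1% parasitemia final) were exposed to compounds in RPMI 1640 with 0.5% Albumax at 37 C, 5% CO2. Growth inhibition was scored as reduced luminescence.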
Shiga toxin inh = inhibitors of Shiga toxin in Vero cells; Vero cells, Shiga toxin protein synthesis inhibition reporter; inhibition, % at 38.7 µM; hit rate 9.2% among 290,000; AID 2315; in the data active means inhibition mostly above about 28%, no sharp cut-off; inactive means mostly below about 43%
AMA1 RON2 block = disrupts binding of P. falciparum AMA1 to RON2; AlphaScreen AMA1-biotinylated RON2 peptide binding; Potency, µM (top dose mostly 58.2 µM), most hits filed as inhibitors; hit rate 0.2% among 360,000; AID 720542; further: nearly all actives have a fitted effect of over 45% in size
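AMA1 (3D7) with his tag at 25 nM final met compounds first, then biotinylated RON2 peptide at 25 nM; detection used donor plus acceptor beads, 10 µg/mL apiece, read by AlphaScreen after 30 min at room temperature.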
SARS PLpro yeast-2 = Rescues yeast growth by inhibiting SARS-CoV PLpro; shares compounds with SARS PLpro yeast-1; hit rate 19% among 1,000; calls only; yeast expressing SARS-CoV PLpro, growth phenotype rescue; call rule not given here
Hits are given with their value; - = inactive; ? = inconclusive; . = no result shown; + = active, no number; [ ] = another dose, or the depositor's remark. A selection follows. Unless noted, the call rests on the fitted dose curve; in most records, active means well fitted curve in the direction sought with a large enough effect; inconclusive means small, poorly fitted or top-dose-only effect, or another doubt; inactive means no such curve, though single readings can be large; an effect the other way counts as inactive or inconclusive.

SMILES	SARS PLpro yeast-1	CHX counter	Pf growth 96h	Pf growth 48h	Shiga toxin inh	AMA1 RON2 block	SARS PLpro yeast-2
O=C(CN1CCCc2ccccc21)N/N=C/c1c(O)ccc2ccccc12	10µM	34	?	?	48	-	-
Cc1ccc(OCC(=O)Nc2cccc(S(=O)(=O)N3CCCC3)c2)cc1C	.	.	.	.	.	-	.
CCOC(=O)c1c(-c2ccc(OC)cc2)csc1/N=C/C1=C(O)CCCC1=O	?	-	?	-	-	-	-
COCCCNC(=O)c1cc(Sc2nnc(C)s2)nc2ccccc12	-	-	-	-	-	-	.
Cc1nn(CC(=O)NCCCN2CCCC2=O)c(C)c1[N+](=O)[O-]	-	.	.	.	.	-	.
CC12CCC(=O)N1C(C(=O)NCCN1C(=O)S/C(=C\c3ccc(F)cc3)C1=O)CS2 (stereo not drawn)	-	.	?	?	.	-	.
CCOC(=O)[C@H]1[C@H]2COc3ccc(Br)cc3[C@@H]2N2C(=O)CN(Cc3ccco3)C(=O)[C@@]12C	?	.	?	?	.	-	-
N#Cc1c(N2CCN(C(=O)c3ccccc3Cl)CC2)nc(-c2ccccc2)c2c1CCCC2	3.5µM	-	?	?	-	-	-
C/C(CC(=O)NC1CCCCCC1)=N\NC(=O)c1cnccn1	3.55µM	25.6	-	-	45.7	-	-
COc1cccc(-c2noc(C3CCCN(S(=O)(=O)c4cccc(Cl)c4C)C3)n2)c1 (stereo not drawn)	-	-	-	-	-	-	.
CCCCC(=O)Nc1nn(CC(C)C)c2nc3ccccc3cc12	-	-	-	?	-	-	.
CCn1cc2nc(SCC(=O)Nc3ccc(OC)cc3OC)n(Cc3ccc(OC)cc3)c(=O)c2n1	-	-	-	?	-	-	.
S=C(Nc1cccc2ccccc12)Nc1cccc2ccccc12	.	.	.	.	.	-	.
CC1Cc2ccccc2N1c1nc(C2CC2)nc2c1nnn2Cc1ccccc1 (stereo not drawn)	?	-	-	-	-	-	+
COc1ccc(NC(=O)C2=CC(c3ccco3)=NS(=O)(=O)N2C)cc1OC	-	-	-	-	-	-	.
COc1ccc2nc(N3C(=O)C(O)=C(C(=O)c4ccco4)C3c3ccc(OC)c(OC)c3)sc2c1 (stereo not drawn)	.	.	.	.	.	-	.
Cc1cc(C(=O)N/N=C2\CC(=O)CC(C)(C)C2)n[nH]1	-	-	-	-	-	-	.
COc1cccc2[nH]c3c(N4CCc5ccccc5C4)ncnc3c12	-	-	?	?	-	-	.
Oc1c(C(Nc2cccc(C(F)(F)F)c2)c2ccncc2)ccc2cccnc12 (stereo not drawn)	?	-	?	1.85µM	-	-	-
CC1CCCC(NC(=O)COc2ncnc3ccccc23)C1C (stereo not drawn)	?	.	.	.	.	-	-
O=C(C1=C(O)C(=O)N(CCCN2CCOCC2)C1c1ccncc1)c1cc2ccccc2o1 (stereo not drawn)	12.6µM	-	?	-	-	.	+
COc1cc(NC(=O)c2cc(S(=O)(=O)N3CCCCC3)ccc2N2CCOCC2)cc(OC)c1	-	.	?	?	.	-	.
Cc1cc2c(=O)n(Cc3ccco3)c(SCC(=O)NCc3ccco3)nc2s1	-	-	.	?	-	-	.
COc1ccc(NC(=O)CSc2ccc(-c3ccccn3)nn2)cc1OC	10µM	-	?	?	-	-	-
Cc1ccc2c(c1)N(CC(=O)N1CCCC1)C(=O)c1cccnc1O2	-	-	-	-	-	-	.
SMILES	SARS PLpro yeast-1	CHX counter	Pf growth 96h	Pf growth 48h	Shiga toxin inh	AMA1 RON2 block	SARS PLpro yeast-2
C[n+]1ccccc1/C=C/c1ccc(F)c(F)c1	-	-	-	?	.	-	.
Cc1c(NC(=O)COc2cccc(Br)c2)c(=O)n(-c2ccccc2)n1C	-	-	-	-	-	-	.
COc1ccc(C(=O)OCc2ccc(C)cc2)cc1S(=O)(=O)N1CCOCC1	-	.	?	?	.	-	.
Cc1cccc(CC2CC(=O)N(c3ccccc3)C2=O)c1 (stereo not drawn)	-	-	-	-	-	-	.
CCSc1nnc(Cn2c(=O)sc3ccccc32)n1-c1ccccc1C	-	-	-	-	-	-	.
Cc1cccc(/C=N/n2c(-c3ccncc3)n[nH]c2=S)c1	-	-	-	-	-	-	.
COc1ccc([N+](=O)[O-])cc1NC(=O)c1ccco1	-	-	-	-	-	-	.
CCN(CC)c1ccc(/C=N/NC(=O)c2c(Cl)cnn2C)c(O)c1	?	44	?	?	56	-	-
Cc1ccccc1OCC(=O)O/N=C(\N)Cc1ccc(Cl)cc1	-	-	-	.	-	-	.
CC(=O)NC(c1ccccc1)c1nc(-c2cccc(CO)c2)cs1 (stereo not drawn)	.	.	.	.	.	-	.
O=C(Nc1cccc(-c2nn[nH]n2)c1)c1csc2c1CCCC2	?	-	?	-	-	-	-
